Most compounds without a hit are left out; they make up all but 4.6% or so of the library.
D1 potentiator – Potentiators of Human D1 Dopamine Receptor: qHTS; D(1A) dopamine receptor (Homo sapiens), P21728; HEK293 TREx D1 cells, calcium flux, dopamine EC20 potentiation; potentiation, % at 10 µM; hit rate 0.036% among 360,000; AID 504651, 2011; in the data active = potentiation above about 30%; also: 0% is about no effect
Target sequence (P21728 whole entry, looked up): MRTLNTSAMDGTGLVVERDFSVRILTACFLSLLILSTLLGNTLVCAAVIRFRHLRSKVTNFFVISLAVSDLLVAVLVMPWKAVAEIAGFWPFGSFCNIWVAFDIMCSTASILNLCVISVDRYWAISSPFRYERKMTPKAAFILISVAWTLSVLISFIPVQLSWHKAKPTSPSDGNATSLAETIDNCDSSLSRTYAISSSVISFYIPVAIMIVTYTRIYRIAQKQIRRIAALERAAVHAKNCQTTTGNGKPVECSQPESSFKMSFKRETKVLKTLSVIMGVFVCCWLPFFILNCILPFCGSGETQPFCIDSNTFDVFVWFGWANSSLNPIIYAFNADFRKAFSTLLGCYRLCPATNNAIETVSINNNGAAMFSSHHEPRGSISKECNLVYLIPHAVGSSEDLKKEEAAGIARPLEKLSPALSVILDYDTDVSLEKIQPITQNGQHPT
D1 ag – Allosteric Agonists of the Human D1 Dopamine Receptor: qHTS; D(1A) dopamine receptor (Homo sapiens), P21728; HEK293 T-REx D1 cells, calcium flux, agonist mode; activation, % at 2 µM; hit rate 1% among 360,000; also: 0% is about no effect
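Inducible HEK293 T-REx D1 cells, force-coupled to calcium signalling, were plated at 4000 cells/well with tetracycline and held overnight at 30 C. After no-wash calcium dye loading, compound-evoked calcium rise over 180 s flagged agonists.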
TRHR ag – qHTS for Small Molecule Agonists and Allosteric Enhancers of Human TRH Receptor: Primary Screen for Agonists; activation, % at 2 µM; Thyrotropin-releasing hormone receptor (Homo sapiens), P34981; hit rate 0.18% among 360,000; TRHR cells, calcium flux fluo-8, FDSS agonist mode; also: 0% is about no effect
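Steps: seed TRHR cells overnight; add fluo-8 no-wash Ca dye, RT 30 min–1.5 h; record 10 s baseline; pin-transfer compounds; monitor fluorescence 1 cycle/s for the agonist window. Calcium increases flag candidate agonists.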
D1 antagonist – Antagonist of Human D 1 Dopamine Receptor: qHTS; D(1A) dopamine receptor (Homo sapiens), P21728; HEK293 TREx D1 cells, calcium flux, dopamine EC80; hits give low values; activity change, negative = inhibition, % at 10 µM; hit rate 3.2% among 360,000; AID 504652, 2011; in the data active = activity change below about -30%; also: % is scaled to controls: 0 for no effect and ±100 for the full control effect
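Kinetic fluorescence of a calcium dye serves as the read-out. D1-expressing Hek293 Trex cells, induced overnight at 30 C, are exposed to compound for 180 s before an EC80 dopamine addition, then read 180 s further.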
TRHR PAM – qHTS for Small Molecule Agonists and Allosteric Enhancers of Human TRH Receptor: Primary Screen for Enhancers. hit rate 0.66% among 360,000. TRHR cells, fluo-8 calcium fluorescence, EC20 TRH enhancement. AID 493056, 2011. enhancement, % at 2 µM; in the data active = enhancement above about 30%; also: 0% is about no effect
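TRHR-expressing cells loaded with fluo-8 calcium dye were read kinetically (ex 480/em 530) during compound addition, then stimulated with an EC20 of TRH (10 nM final). Enhancement of the Gq-mediated intracellular calcium response was scored.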
Numbers without * were called inactive; nt = no result shown. Rule as the data show it, unless noted: active = activation above about 30%; inactive = the rest.

SMILES	D1 potentiator	D1 ag	TRHR ag	D1 antagonist	TRHR PAM
COc1ccc(OC)c(NP(=O)(Oc2ccccc2)Oc2ccccc2)c1	3.0	1.1	0.1	12.1	30.2*
CCN(CC)c1ccc(CN2CC=C(c3ccc(F)cc3)CC2)cc1	-17.6	5.2	-0.2	6.7	-6.2
Cc1c(O)ccc(C(=O)CN2CC(C)OC(C)C2)c1O (stereo not given)	-3.9	2.2	0.3	-39.7*	-8.5
CCNC(=O)NC(=O)C(C)OC(=O)c1c(C)nn(Cc2ccccc2)c1Cl (stereo not given)	-0.6	2.2	0.0	5.9	8.5
CC(=O)O[C@H]1C[C@@H]2CC[C@@H]3[C@H](CC[C@]4(C)C(=O)CC[C@@H]34)[C@@]2(C)C[C@@H]1OC(C)=O	-6.5	3.2	-1.0	-41.0*	-4.4
COP(=O)(Cc1ccc(C#N)o1)OC	1.1	2.3	0.7	-12.9	3.4
CN(c1ccc(OCC(=O)N2CCN(C/C=C/c3ccccc3)CC2)cc1)S(=O)(=O)c1cccs1	-1.1	9.7	0.6	-42.9*	-5.7
CNC(=O)c1cccn(Cc2cccc(C(F)(F)F)c2)c1=O	-3.9	2.2	1.1	-31.9*	-0.7
CCC1(C(=O)c2ccc(C)cc2)C2c3ccccc3OC(=O)C21C(=O)O (stereo not given)	0.1	2.2	1.2	1.0	-1.1
Oc1ccc(C[C@H]2NCCc3cc(O)c(O)cc32)cc1O	-9.9	2.4	0.3	-90.2*	5.2
O=C1NC(=O)N(c2ccc(Cl)cc2)C(=O)/C1=C\c1ccc(Sc2nc3ccccc3[nH]2)o1	-1.8	25.6	0.5	-9.1	-7.7
CCCCCSc1cc(OC)c(CCN)cc1OC	1.3	30.9*	2.0	5.5	13.4
O=C(/C=C/c1c[nH]c2ccccc12)c1c(O)n(CCc2ccccc2)c(=O)[nH]c1=O	39.0*	383.1*	39.8*	51.2	46.6*
Cc1ccc2c(c1)[C@@H]1CN(C)CC[C@@H]1N2C(=O)Nc1cccc(C(F)(F)F)c1	-27.1	19.7	2.5	-51.6*	3.1
Cc1cc(OC(=O)N(C)C)nc2c1c(C)nn2C	-0.6	2.8	-0.3	-10.1	40.3*
CC(C)(C)N1C(=O)NC(=O)/C(=C\c2ccc3c(c2)CCN3CCCCl)C1=O	-0.5	1.3	0.9	-32.4*	-1.3
O=C1C2CCN(CC2)C1Cc1ccccc1O (stereo not given)	0.1	3.8	0.5	16.9	5.6
CCN1C(=O)NC(=O)/C(=C\c2cn(CC(=O)N3CCCCC3C)c3ccccc23)C1=O (stereo not given)	-1.4	11.4	2.9	-30.5*	-18.7
CN1CCN(c2ccc([N+](=O)[O-])c3no[n+]([O-])c23)CC1	-6.0	33.2*	9.9	-38.0*	-0.4
CCOc1cc2c(cc1OCC)-n1cccc1C(c1ccc(F)c(OC)c1)NC2 (stereo not given)	-6.2	65.7*	3.9	-42.5*	-10.1
O=c1cc(C2CCNCC2)[nH][nH]1	-2.4	-0.1	0.1	-26.5	-1.8
O=C(O)C1C2CC3CC(C2)CC1(n1ncc(N2CCC4(CC2)OCCO4)c(Cl)c1=O)C3 (stereo not given)	7.5	2.8	0.8	3.3	3.4
COC(=O)C1=C(c2ccc(F)cc2OCc2ccccc2)C[C@@H]2CC[C@H]1N2C(=O)NCc1ccccc1C(F)(F)F	-2.7	0.2	0.1	-4.9	-5.0
CC1CCCCN1C(=O)c1ccc(N2CC3CC(C2)c2cccc(=O)n2C3)c([N+](=O)[O-])c1 (stereo not given)	0.7	0.8	-0.7	2.1	-5.2
COc1ccccc1CCNC1CCC(C(C)(C)C)CC1 (stereo not given)	-7.6	88.9*	-0.6	-20.4	0.1
SMILES	D1 potentiator	D1 ag	TRHR ag	D1 antagonist	TRHR PAM
O=[N+]([O-])c1cc(O)c(O)c([N+](=O)[O-])c1	-2.1	-0.9	0.0	-40.9*	-1.0
CN(C)CCNC(=O)c1cccn(Cc2cccc(C(F)(F)F)c2)c1=O	-3.1	6.0	0.2	4.9	-5.6
COc1ccc(C(=O)O/N=C(/C(N)=O)P(=O)(OC(C)C)OC(C)C)cc1	-1.1	-0.6	0.4	-27.2	9.4
N#Cc1ccc(NC(=O)CN2CCCCCC2)cc1Cl	-7.0	7.7	1.6	-1.2	22.6
CC1CC(C)CN(CC(=O)c2ccc(OC(F)F)cc2)C1 (stereo not given)	-2.0	1.1	0.0	-2.9	-2.2
CCc1ccc(N2C(=O)NC(=O)C(CCc3ccncc3)(CCc3ccncc3)C2=O)cc1	0.8	1.6	0.5	-0.6	1.1
CN1CCN(c2ccc([N+](=O)[O-])c(N/N=C3\CN4CCC3CC4)c2)CC1	-3.0	-0.4	0.5	-8.7	12.2
CCN(CC)CCCN=Cc1c(O)n(CCc2ccc(OC)c(OC)c2)c(=O)[nH]c1=O	-7.2	2.1	0.2	5.5	22.5
Cc1ccccc1-[n+]1c(-c2ccccc2)cc(-c2ccccc2)cc1-c1ccccc1	-2.8	1.2	-0.3	-11.5	-3.6
O=C(COc1ccc(Cl)cc1Cl)N1CCN(C/C=C/c2ccccc2)CC1	0.8	6.2	4.0	17.3	-6.4
COC(=O)C1=C(c2ccc(C(C)=O)cc2)C[C@@H]2CC[C@H]1N2C(=O)NCCCOC(C)C	1.6	-2.2	-0.2	nt	3.8
COc1cc(CCN)ccc1O	-3.5	0.6	-0.6	10.3	7.3
COc1ccccc1CCNC1CCCCCC1	-8.1	8.2	-0.1	30.3	6.2
CCOP(=O)(OCC)C(O)c1ccc(N(C)C)cc1 (stereo not given)	-2.0	0.7	0.3	11.6	-6.6
CCCCN1C(=O)NC(=O)C2(Cc3c(nc4c(C)cccn4c3=O)N3CCc4ccccc4C32)C1=O (stereo not given)	5.2	37.6*	2.9	52.5	3.8
CCNCCNc1ccc([N+](=O)[O-])c2cccnc12	-6.2	1.9	-0.3	-5.0	0.9
CCCCCCCSc1cc(OC)c(CCN(C)C)cc1OC	7.2	200.7*	-2.2	6.9	4.4
CCN(C(=O)COC(=O)Cc1ccccc1)c1c(N)n(Cc2ccccc2)c(=O)[nH]c1=O	-10.8	0.5	-0.4	-12.7	-1.3
CCN(CCO)c1ccc(N=Cc2c(O)n(C)c(=S)[nH]c2=O)cc1	-0.2	75.4*	-1.2	-23.9	8.0
Cc1ccc(NC(=O)N(Cc2ccc3c(c2)OCO3)C2CCN(Cc3ccccc3)CC2)cc1Cl	-4.8	41.7*	4.6	-7.0	-4.9
FC(F)(F)c1ccccc1NC1=NCCCS1	3.0	0.3	-1.8	-0.9	-6.4
COc1cccc(-c2nn(Cc3ccccc3)cc2C(=O)O)c1	-3.0	1.1	0.2	-17.6	0.2

From PubChem
